High-throughput results from PubChem.
ALDH1A1 inh – ALDH1A1 (human) enzyme inhibition. P00352. Purified ALDH1A1, NADH fluorescence, propionaldehyde substrate. Potency, µM (titrated, usually from 75.3 µM), most hits filed as inhibitors. 220,000 tested, 7.3% active
Luc counter – counter-screen: inhibitors of Kinase-Glo firefly luciferase; Kinase-Glo luciferase, ATP luminescence, 8 min; Potency, µM (titrated, usually from 38.3 µM), usual class: inhibitors; 200,000 tested, 0.28% active; AID 1379; active = well fitted inhibition curve with a large enough effect; inconclusive = small, poorly fitted or top-dose-only effect; note: nearly all actives have a fitted effect of over 60% in size
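Kinase-Glo luciferase light output from ATP and luciferin was measured with 10 uM ATP, within the enzyme's linear range. Buffer: 50 mM imidazole pH 7.2, 50 mM KCl, 7 mM MgCl2, 0.01% Tween 20, 0.05% BSA; luminescence read after 8 min at ambient temperature.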
Lamin A splicing – changes lamin A minigene splicing in HeLa cells; 200,000 tested, 0.01% active; Potency, µM (top dose mostly 46.1 µM), usual class: inhibitors; AID 1487; HeLa LMNA splicing GFP/RFP minigene ratio, 48 h; active = well fitted inhibition curve with a large enough effect in the signal ratio, with a control signal flat, not every such curve was filed as active; inconclusive = small, poorly fitted or top-dose-only effect, or effect the other way, or a change in a side signal; the % refers to the signal ratio
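S3 HeLa stable clones carrying a lamin A-EGFP splicing minigene plus DsRed2 were seeded at 600 cells/well in Opti-MEM with 2% FBS, pin-dosed and incubated 48 h at 37°C. Acumen cytometry (488 nm) gave the GFP/RFP total-intensity ratio.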
PNC assembly inh – inhibitors of perinucleolar compartment assembly; PC3M PTB-GFP, PNC prevalence imaging, 16 h; hits give low values; activity change (PNC), negative = inhibition, % at 10 µM; 140,000 tested, 3.1% active;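 active = readout at or below -70, meaning at least 70% loss of cells showing the perinucleolar compartment, a nuclear body marking cancer cells; inconclusive = readout between -30 and a set limit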
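PC3M cells stably expressing PTB-GFP, 750–1000 cells/well, treated 16 h at 37 °C with compound (23 nl of library stock), in duplicate. After paraformaldehyde fixation and Hoechst stain, imaged at 20x; PNC prevalence scored by image analysis.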
HPGD block – HPGD (human) dehydrogenase inhibition. Potency, µM, actives largely listed as inhibitors. P15428. purified HPGD, NADH fluorescence kinetic, PGE2 substrate. 150,000 tested, 4.3% active
Target sequence (P15428 whole entry, looked up): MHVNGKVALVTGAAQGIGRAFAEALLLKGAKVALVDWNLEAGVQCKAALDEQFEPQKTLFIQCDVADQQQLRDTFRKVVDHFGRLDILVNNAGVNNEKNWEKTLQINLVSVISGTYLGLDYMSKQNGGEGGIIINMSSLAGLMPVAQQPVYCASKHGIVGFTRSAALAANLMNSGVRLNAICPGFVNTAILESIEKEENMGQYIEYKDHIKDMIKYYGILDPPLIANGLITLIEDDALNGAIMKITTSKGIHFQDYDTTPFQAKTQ
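20 nM HPGD preincubated 15 min at room temperature with compound in 50 mM Tris-HCl pH 8, 0.01% Tween 20. Started with 1 mM NAD+ and 30 uM prostaglandin E2; NADH fluorescence (360/450 nm) read 5 times over 30-s intervals, last minus first.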
Of the large screens only hits and unclear results are named; the others gave an inactive call. Only some compounds are listed: those with a hit (about 10% of all), similar ones and a draw of the others. Unless noted, calls come from the whole dose curve; as a rule, active = well fitted inhibition curve with a large enough effect (not every such curve was filed as active); inconclusive = small, poorly fitted or top-dose-only effect, or another doubt; inactive = no such curve, though single readings can be large or run the other way.

Cc1ccc(S(=O)(=O)NNC(=S)Nc2ccccc2)cc1	ALDH1A1 inh 7.5µM, HPGD block 11µM
CCN(CC)C(=O)Cn1cc(SCC(=O)NCc2ccco2)c2ccccc21	ALDH1A1 inh inconclusive (no result: Lamin A splicing, PNC assembly inh, HPGD block)
CCOc1ccccc1CNC(=O)CN1C(=O)CCn2nc(-c3cn(C)c4ccccc34)cc21	none (no result: ALDH1A1 inh, Luc counter, PNC assembly inh, HPGD block)
COCC(C)n1c(SCC(=O)NNC(=O)c2ccc(F)cc2)nc2ccccc2c1=O (stereo not drawn)	PNC assembly inh -94
CC1=C[N+](=O)c2ccccc2[N+]1=O	none (no result: Lamin A splicing, PNC assembly inh)
CC(C)COP(=O)(c1ccc(N(C)C)cc1)C(O)c1ccncc1 (stereo not drawn)	ALDH1A1 inh 13µM, HPGD block 28µM
NNC(=O)CSc1nc(-c2ccccc2)nc2c1CCCC2	ALDH1A1 inh 2µM (no result: PNC assembly inh, HPGD block)
CC(C)CCNC(=O)c1ccc2c(c1)nc1n2CCCCC1	none (no result: ALDH1A1 inh, Luc counter, PNC assembly inh, HPGD block)
CCn1ccc2cc(S(=O)(=O)N3CCCN(C(=O)Nc4ccc(C)cc4Cl)CC3)ccc21	none (no result: ALDH1A1 inh, Luc counter, PNC assembly inh, HPGD block)
COC(=O)/C=C1\S/C(=N/NC(=O)c2ccccc2)NC1=O	ALDH1A1 inh inconclusive
Cn1c(=O)c(-c2cc(F)cc(F)c2)nc2cnc(Oc3ccccc3)nc21	ALDH1A1 inh inconclusive, HPGD block inconclusive (no result: Lamin A splicing, PNC assembly inh)
COc1ccccc1-n1c(SCC(=O)NC(C)(C)C)nc(O)cc1=O	none
COc1ccccc1OCc1ccc(C(=O)N2CCN3CCCC3C2)cc1 (stereo not drawn)	ALDH1A1 inh inconclusive, HPGD block 20µM
Cc1noc2ncnc(N3CCN(c4ccc(F)cc4)CC3)c12	none (no result: Lamin A splicing, PNC assembly inh, HPGD block)
CC(C)c1ccc(NC(=S)NC2CCN(Cc3ccccc3)CC2)cc1	ALDH1A1 inh inconclusive, Lamin A splicing inconclusive
CCOC(=O)/C(C#N)=C1\CC2CCC1(C)C2(C)C (stereo not drawn)	ALDH1A1 inh 13µM (no result: PNC assembly inh, HPGD block)
O=C(Nc1ccc2c(c1)OCO2)c1ccccc1SCC(=O)N1CCCC1	ALDH1A1 inh 1.3µM, HPGD block 28µM
CC(C)COP(=O)(CNC(=O)CN1C(=O)c2ccccc2S1(=O)=O)OCC(C)C	PNC assembly inh -82
NC(CSS(=O)(=O)O)=N[C@@H]1C[C@H]2CC[C@@H]1C2	none (no result: Lamin A splicing, PNC assembly inh)
CCCC1Nc2ccc(C(=O)O)cc2C2C=CCC12 (stereo not drawn)	ALDH1A1 inh inconclusive, Lamin A splicing inconclusive, PNC assembly inh inconclusive, HPGD block inconclusive
S=C(NCc1ccco1)Nc1cc(-c2ccccc2)[nH]n1	ALDH1A1 inh 1.1µM, Lamin A splicing inconclusive (no result: PNC assembly inh, HPGD block)
COc1ccc(-n2c(C)c(C(C)=O)c3cc(O)ccc32)cc1	PNC assembly inh inconclusive, HPGD block 4µM
O=C(NCc1n[nH]c(=S)n1Cc1ccccc1)c1ccc(Cl)cc1Cl	ALDH1A1 inh 22µM (no result: Lamin A splicing, PNC assembly inh, HPGD block)
COc1ccccc1CNC(=O)c1c(-c2ccccc2)nn(-c2ccccc2)c1C	ALDH1A1 inh 4µM
N#Cc1ccc(CN2CCC3(CC2)CCN(C(=O)c2csnn2)CC3)cc1	none (no result: Lamin A splicing, PNC assembly inh)
COc1ccc(-n2cc(-c3ccccc3)nc2SCC(=O)Nc2ccccc2)cc1Cl	none (no result: ALDH1A1 inh, Luc counter, PNC assembly inh, HPGD block)
CSc1nc2ccc(S(=O)(=O)N3CCCCC3)cc2s1	none
COc1ccc(-n2nnnc2SCC(=O)Nc2cccc(NC(C)=O)c2)cc1OC	HPGD block inconclusive
Cc1cc([N+](=O)[O-])c2c(c1C)C1C=CCC1C(c1ccccn1)N2 (stereo not drawn)	ALDH1A1 inh 8.91µM (no result: PNC assembly inh, HPGD block)
O=C1C2C3C=CC(CNS(=O)(=O)c4ccccc4)(O3)C2C(=O)N1c1ccc(Cl)cc1 (stereo not drawn)	ALDH1A1 inh 0.631µM, HPGD block 22.4µM
Cc1c(Cc2ccccc2)sc(N)c1C(N)=O	ALDH1A1 inh 16µM, HPGD block 28µM
CCCCc1ccc(C2C(C#N)=C(N)SC(N)=C2C#N)s1	ALDH1A1 inh inconclusive, HPGD block 14µM
CCOc1ccccc1NC(=S)NCc1ccco1	ALDH1A1 inh 28µM
CC1=NN(c2ccccc2)C(=O)/C1=C\C=C1\N(C)c2ccccc2C1(C)C	ALDH1A1 inh inconclusive, Lamin A splicing inconclusive
Cc1ccc(S(=O)(=O)N(C)C)cc1NC(=O)COC(=O)c1ccc2c(c1)NC(=O)CS2	ALDH1A1 inh inconclusive (no result: Luc counter, PNC assembly inh, HPGD block)
CCOCCCNC(=O)C(=O)Nc1c2c(nn1-c1ccc(OC)cc1)CSC2	none (no result: ALDH1A1 inh, Luc counter, PNC assembly inh, HPGD block)
CC(Sc1nnc(NC2CCCCC2)s1)C(=O)Nc1ccc2c(c1)C(=O)c1ccccc1C2=O (stereo not drawn)	ALDH1A1 inh 25µM, HPGD block inconclusive
Cc1ccc2oc(C(=O)Nc3cccc(-c4nc5ccccc5s4)c3)c(C)c2c1	none (no result: ALDH1A1 inh, Luc counter, PNC assembly inh, HPGD block)
COc1ccc([C@@H]2[C@H]3C(=O)N(c4cccc(C(F)(F)F)c4)C(=O)[C@H]3ON2C)cc1	ALDH1A1 inh 14µM
CC(=O)Oc1ccc(N2C(=O)C3C(C2=O)C2(C)C=CC3(C)O2)cc1 (stereo not drawn)	ALDH1A1 inh 0.631µM, Lamin A splicing inconclusive, HPGD block 12.6µM
Cc1ccc(CCNC(=O)c2c[nH]c3ccc(S(=O)(=O)Nc4cccc(C(F)(F)F)c4)cc3c2=O)cc1	none (no result: ALDH1A1 inh, Luc counter, PNC assembly inh, HPGD block)
C=CCN1C(=O)C(O)(CC(=O)c2ccccc2)c2ccccc21 (stereo not drawn)	ALDH1A1 inh 3.5µM
Cc1cc2c(cc(C(=O)OCC(=O)NCc3ccco3)n2C)s1	Lamin A splicing inconclusive, HPGD block 14µM
COc1c(C2=CC(=O)N(C)C2=O)c2c(n1C)C(=O)c1ccccc1C2=O	none (no result: Lamin A splicing, PNC assembly inh)
